According to the supplement of paper PMC6411743:
± gives the standard deviation of the averaged measurements. Of roughly 5,400 targets only a part is listed; those with the largest changes were picked by preference.

Compound: Nc1nc2c(ncn2[C@@H]2O[C@H](COP(=O)(O)OP(=O)(O)OP(=O)(O)O)[C@@H](O)[C@H]2O)c(=O)[nH]1 [guanosine triphosphate]
Assay: NP40-soluble protein abundance relative to vehicle (solubility fold change) (ratio); higher = more soluble protein in presence of GTP
How it was run: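 Jurkat crude lysate prepared with a Dounce homogeniser was treated at eight concentrations spanning 0.1 to 10 mM, 10 min at room temperature then 3 min at 37 °C. Solubilisation with 0.8% NP40 and benzonase and ultracentrifugation preceded TMT labelling of the supernatant for LC-MS/MS. Fold change against the detergent-processed vehicle was determined per replicate from vsn-normalised intensities, across three independent experiments.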

Chain of UniProt Q96EK7 (Q96EK7 whole entry, one chain of several): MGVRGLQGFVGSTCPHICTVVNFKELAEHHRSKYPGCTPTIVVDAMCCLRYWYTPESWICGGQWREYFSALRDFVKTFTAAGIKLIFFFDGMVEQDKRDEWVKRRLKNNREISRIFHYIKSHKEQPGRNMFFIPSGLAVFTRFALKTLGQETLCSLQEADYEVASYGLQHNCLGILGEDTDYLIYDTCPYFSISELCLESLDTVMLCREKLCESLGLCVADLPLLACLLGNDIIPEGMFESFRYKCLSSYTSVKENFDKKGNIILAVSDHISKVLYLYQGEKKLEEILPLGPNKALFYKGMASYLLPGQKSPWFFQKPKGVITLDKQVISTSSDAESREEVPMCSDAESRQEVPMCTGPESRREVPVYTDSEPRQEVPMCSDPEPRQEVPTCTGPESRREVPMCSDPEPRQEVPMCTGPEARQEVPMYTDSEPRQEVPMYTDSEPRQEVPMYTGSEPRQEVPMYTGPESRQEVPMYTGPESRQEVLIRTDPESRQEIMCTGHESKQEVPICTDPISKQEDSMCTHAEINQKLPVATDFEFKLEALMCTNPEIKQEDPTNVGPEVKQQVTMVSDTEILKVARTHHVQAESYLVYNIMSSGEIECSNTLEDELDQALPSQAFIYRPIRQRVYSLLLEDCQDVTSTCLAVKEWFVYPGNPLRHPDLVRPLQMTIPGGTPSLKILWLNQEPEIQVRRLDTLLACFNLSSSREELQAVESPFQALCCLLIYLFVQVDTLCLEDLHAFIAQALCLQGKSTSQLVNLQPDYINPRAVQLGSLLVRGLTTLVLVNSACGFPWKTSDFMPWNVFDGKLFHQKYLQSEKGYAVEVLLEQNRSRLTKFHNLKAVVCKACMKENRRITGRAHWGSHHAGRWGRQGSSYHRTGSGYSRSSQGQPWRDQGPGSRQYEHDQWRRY
Chain of UniProt Q99501 (Q99501 whole entry, one chain of several): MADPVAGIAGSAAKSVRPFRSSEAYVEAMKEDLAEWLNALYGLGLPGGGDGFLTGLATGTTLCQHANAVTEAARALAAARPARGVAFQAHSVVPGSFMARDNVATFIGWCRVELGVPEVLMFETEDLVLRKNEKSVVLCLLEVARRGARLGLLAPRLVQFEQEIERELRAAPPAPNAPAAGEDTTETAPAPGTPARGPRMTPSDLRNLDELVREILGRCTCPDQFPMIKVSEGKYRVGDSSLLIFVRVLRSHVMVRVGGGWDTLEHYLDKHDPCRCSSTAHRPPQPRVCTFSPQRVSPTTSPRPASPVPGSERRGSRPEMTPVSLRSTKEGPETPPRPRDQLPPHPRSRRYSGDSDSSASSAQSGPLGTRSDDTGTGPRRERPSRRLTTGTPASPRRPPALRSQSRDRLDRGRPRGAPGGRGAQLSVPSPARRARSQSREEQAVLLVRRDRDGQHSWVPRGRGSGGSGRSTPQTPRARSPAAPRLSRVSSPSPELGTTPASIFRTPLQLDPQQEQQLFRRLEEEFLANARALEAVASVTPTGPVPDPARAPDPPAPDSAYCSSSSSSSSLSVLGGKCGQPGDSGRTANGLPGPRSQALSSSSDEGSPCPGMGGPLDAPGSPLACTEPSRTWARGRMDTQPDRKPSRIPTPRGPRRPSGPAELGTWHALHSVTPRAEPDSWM
Chain of UniProt P56556 (P56556 whole entry, one chain of several): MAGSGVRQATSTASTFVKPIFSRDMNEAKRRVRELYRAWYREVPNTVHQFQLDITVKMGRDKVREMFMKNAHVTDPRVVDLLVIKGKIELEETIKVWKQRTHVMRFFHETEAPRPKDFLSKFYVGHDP
Chain of UniProt Q13615 (Q13615 whole entry, one chain of several): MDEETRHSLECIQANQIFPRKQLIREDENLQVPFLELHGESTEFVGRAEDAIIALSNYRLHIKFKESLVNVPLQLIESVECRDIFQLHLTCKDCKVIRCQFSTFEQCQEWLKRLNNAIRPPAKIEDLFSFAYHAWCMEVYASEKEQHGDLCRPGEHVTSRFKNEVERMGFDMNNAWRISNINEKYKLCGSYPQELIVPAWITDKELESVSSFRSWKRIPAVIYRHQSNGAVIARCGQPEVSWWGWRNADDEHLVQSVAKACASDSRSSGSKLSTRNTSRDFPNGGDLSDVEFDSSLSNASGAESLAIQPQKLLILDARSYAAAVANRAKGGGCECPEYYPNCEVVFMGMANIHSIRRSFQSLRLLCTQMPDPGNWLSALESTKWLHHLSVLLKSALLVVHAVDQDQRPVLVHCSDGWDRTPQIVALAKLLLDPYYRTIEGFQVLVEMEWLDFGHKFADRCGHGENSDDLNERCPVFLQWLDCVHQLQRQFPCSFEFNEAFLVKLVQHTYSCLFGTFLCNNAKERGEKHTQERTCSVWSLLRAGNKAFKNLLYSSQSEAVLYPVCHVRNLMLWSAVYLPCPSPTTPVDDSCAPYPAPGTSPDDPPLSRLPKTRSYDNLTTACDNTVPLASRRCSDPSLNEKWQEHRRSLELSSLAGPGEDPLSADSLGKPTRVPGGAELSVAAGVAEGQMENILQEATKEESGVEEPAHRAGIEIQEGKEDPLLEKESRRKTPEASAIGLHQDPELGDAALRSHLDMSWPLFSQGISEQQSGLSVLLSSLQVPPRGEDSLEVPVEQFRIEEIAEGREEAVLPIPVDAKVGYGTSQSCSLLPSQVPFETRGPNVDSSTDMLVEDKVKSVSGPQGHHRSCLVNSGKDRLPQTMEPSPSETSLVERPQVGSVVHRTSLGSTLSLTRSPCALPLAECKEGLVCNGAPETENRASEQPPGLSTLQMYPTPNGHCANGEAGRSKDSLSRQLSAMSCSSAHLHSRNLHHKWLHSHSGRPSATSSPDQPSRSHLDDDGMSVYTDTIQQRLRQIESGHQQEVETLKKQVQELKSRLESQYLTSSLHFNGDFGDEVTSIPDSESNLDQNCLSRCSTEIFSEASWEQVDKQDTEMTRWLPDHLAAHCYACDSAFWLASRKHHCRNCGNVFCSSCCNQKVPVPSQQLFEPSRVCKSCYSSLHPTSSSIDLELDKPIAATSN
Chain of UniProt P20936 (P20936 whole entry, one chain of several): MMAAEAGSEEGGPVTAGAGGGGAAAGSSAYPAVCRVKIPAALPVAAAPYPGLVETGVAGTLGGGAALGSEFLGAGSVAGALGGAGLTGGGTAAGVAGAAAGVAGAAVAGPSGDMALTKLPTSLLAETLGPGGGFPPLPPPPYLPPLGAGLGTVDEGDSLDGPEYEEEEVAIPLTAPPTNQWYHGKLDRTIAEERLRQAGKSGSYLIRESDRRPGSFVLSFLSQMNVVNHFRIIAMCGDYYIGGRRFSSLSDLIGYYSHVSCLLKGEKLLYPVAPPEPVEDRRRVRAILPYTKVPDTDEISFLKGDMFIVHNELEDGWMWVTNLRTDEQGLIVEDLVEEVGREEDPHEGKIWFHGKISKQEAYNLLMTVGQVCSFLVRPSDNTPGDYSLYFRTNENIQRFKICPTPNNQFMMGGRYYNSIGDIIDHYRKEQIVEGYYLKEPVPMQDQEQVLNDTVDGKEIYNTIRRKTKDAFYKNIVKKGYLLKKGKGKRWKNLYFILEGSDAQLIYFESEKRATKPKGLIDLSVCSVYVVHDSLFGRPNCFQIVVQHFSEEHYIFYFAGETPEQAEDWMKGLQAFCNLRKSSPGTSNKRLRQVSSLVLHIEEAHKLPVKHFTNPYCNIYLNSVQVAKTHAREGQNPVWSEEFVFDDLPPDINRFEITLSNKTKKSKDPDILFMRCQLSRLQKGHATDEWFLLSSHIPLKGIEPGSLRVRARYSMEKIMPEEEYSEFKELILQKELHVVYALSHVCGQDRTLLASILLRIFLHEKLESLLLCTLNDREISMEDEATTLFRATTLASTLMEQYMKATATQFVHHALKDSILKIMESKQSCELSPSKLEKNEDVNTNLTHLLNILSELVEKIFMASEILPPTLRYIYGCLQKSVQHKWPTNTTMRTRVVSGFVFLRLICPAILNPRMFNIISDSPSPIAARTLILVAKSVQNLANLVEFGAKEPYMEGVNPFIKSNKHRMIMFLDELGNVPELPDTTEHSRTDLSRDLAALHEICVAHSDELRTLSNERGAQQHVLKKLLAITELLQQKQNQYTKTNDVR
Chain of UniProt P53365 (P53365 whole entry, one chain of several): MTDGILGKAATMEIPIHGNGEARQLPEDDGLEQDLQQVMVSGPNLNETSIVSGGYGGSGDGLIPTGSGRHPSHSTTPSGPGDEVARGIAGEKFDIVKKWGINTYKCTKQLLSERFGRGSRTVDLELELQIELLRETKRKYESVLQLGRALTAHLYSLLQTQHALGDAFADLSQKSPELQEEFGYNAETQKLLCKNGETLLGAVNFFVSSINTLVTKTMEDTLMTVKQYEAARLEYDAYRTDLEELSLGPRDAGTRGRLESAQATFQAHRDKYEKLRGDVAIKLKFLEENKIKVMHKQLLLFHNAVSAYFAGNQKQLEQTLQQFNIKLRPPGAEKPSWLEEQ
Chain of UniProt Q96KA5 (Q96KA5 whole entry, one chain of several): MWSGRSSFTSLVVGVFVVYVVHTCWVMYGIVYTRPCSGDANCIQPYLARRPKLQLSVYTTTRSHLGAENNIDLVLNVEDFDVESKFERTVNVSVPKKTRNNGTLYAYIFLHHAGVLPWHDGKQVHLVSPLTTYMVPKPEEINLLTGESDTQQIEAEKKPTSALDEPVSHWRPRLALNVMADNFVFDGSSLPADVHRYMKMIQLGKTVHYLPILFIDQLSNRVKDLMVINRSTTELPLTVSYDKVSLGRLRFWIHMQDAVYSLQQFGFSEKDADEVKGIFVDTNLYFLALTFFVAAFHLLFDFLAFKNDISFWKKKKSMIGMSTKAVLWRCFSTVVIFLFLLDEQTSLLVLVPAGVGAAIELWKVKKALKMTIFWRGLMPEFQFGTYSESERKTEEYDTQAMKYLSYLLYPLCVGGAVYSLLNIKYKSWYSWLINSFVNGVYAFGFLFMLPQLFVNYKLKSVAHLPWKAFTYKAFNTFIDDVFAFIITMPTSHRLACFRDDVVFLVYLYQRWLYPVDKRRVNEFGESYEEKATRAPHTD

Target	NP40-soluble protein abundance (concentration: 0.1mM)	NP40-soluble protein abundance (concentration: 0.5mM)	NP40-soluble protein abundance (concentration: 1mM)	NP40-soluble protein abundance (concentration: 2mM)	NP40-soluble protein abundance (concentration: 4mM)	NP40-soluble protein abundance (concentration: 6mM)	NP40-soluble protein abundance (concentration: 8mM)	NP40-soluble protein abundance (concentration: 10mM)
G3V583|Q8N128|Q8N128-2 (UniProt Q8N128)	0.912 ± 0.089	0.928 ± 0.084	0.869 ± 0.13	0.94 ± 0.16	0.887 ± 0.16	0.861 ± 0.14	0.87 ± 0.1	0.902 ± 0.14
A0A0C4DGS0|P56556 (UniProt P56556)	0.947 ± 0.069	0.934 ± 0.051	1.05 ± 0.1	1.08 ± 0.12	1.09 ± 0.17	1.02 ± 0.093	0.939 ± 0.064	1.01 ± 0.1
G5E953|Q13615|Q13615-2|Q13615-3 (UniProt Q13615)	1.01 ± 0.036	0.987 ± 0.04	0.978 ± 0.063	0.953 ± 0.034	0.976 ± 0.045	0.963 ± 0.065	1 ± 0.042	0.971 ± 0.028
F8VTV8|F8VWX7|F8VYH9|P11802 (UniProt P11802)	0.977 ± 0.13	1.06 ± 0.048	0.999 ± 0.041	1.05 ± 0.071	1.06 ± 0.056	1.02 ± 0.049	0.995 ± 0.04	0.973 ± 0.015
A8MQ02|J3KN01|P55196|P55196-3|P55196-5 (UniProt P55196)	1.15 ± 0.16	0.987 ± 0.079	1 ± 0.038	1.05 ± 0.14	1.18 ± 0.34	1.18 ± 0.21	1.16 ± 0.14	1.13 ± 0.078
E9PK67|E9PNI7|Q53GL7 (UniProt Q53GL7)	1.05 ± 0.097	1.06 ± 0.12	0.954 ± 0.041	1.01 ± 0.15	0.982 ± 0.12	0.935 ± 0.11	0.949 ± 0.019	0.949 ± 0.08
A6NJD9|A8MVT4|A8MYK1|Q16540 (UniProt Q16540)	1.06 ± 0.1	1.11 ± 0.23	1.28 ± 0.22	1.29 ± 0.31	1.36 ± 0.41	1.14 ± 0.35	1.19 ± 0.32	1.2 ± 0.37
A0A0C4DFU2|P04179|P04179-4 (UniProt P04179)	0.85 ± 0.056	0.843 ± 0.071	0.851 ± 0.071	0.839 ± 0.043	0.814 ± 0.045	0.823 ± 0.052	0.734 ± 0.073	0.776 ± 0.07
A0A087WUL0|Q3LXA3 (UniProt Q3LXA3)	0.988 ± 0.11	0.963 ± 0.11	0.978 ± 0.14	0.928 ± 0.12	0.948 ± 0.11	0.96 ± 0.16	0.96 ± 0.1	0.951 ± 0.097
A0A5E8|Q99501|C9JFI0 (UniProt Q99501)	1.12 ± 0.09	1.17 ± 0.18	1.21 ± 0.1	1.3 ± 0.15	1.3 ± 0.086	1.37 ± 0.075	1.46 ± 0.035	1.38 ± 0.078
A0A0A0MTB8|Q8NI36 (UniProt Q8NI36)	1.1 ± 0.013	1.18 ± 0.047	1.2 ± 0.064	1.55 ± 0.056	2 ± 0.13	2.39 ± 0.2	2.33 ± 0.13	2.39 ± 0.3
E9PGC0|P20936|P20936-2|P20936-4 (UniProt P20936)	1.05 ± 0.069	1.04 ± 0.091	1.02 ± 0.11	0.997 ± 0.072	0.909 ± 0.027	0.931 ± 0.032	0.961 ± 0.048	0.899 ± 0.031
B0QY89|Q9Y262|Q9Y262-2 (UniProt Q9Y262)	1.08 ± 0.062	1.09 ± 0.09	1.06 ± 0.1	1.17 ± 0.19	1.33 ± 0.28	1.47 ± 0.34	1.57 ± 0.29	1.75 ± 0.35
A0A0X1KG71|Q8WX92 (UniProt Q8WX92)	0.9588 ± 0.0051	0.964 ± 0.014	0.9785 ± 0.0083	0.973 ± 0.016	0.957 ± 0.025	0.96 ± 0.012	0.936 ± 0.024	0.946 ± 0.02
A0A0C4DFX4|Q6ZRS2|Q6ZRS2-2|Q6ZRS2-3 (UniProt Q6ZRS2)	1.12 ± 0.075	1.11 ± 0.013	1.3 ± 0.042	1.44 ± 0.17	1.6 ± 0.21	1.62 ± 0.17	1.86 ± 0.33	1.83 ± 0.29
F5GY05 (UniProt Q96EK7)	1.06 ± 0.034	1 ± 0.11	1.01 ± 0.036	1.06 ± 0.083	1 ± 0.047	0.99 ± 0.042	1.05 ± 0.083	1.05 ± 0.13
G5E9Z2|Q96KA5|Q96KA5-2 (UniProt Q96KA5)	1.09 ± 0.049	1.07 ± 0.017	1.02 ± 0.042	0.983 ± 0.034	0.989 ± 0.016	0.971 ± 0.039	0.974 ± 0.035	0.96 ± 0.04
D6RAN8|H7C5U8|Q9P0M9 (UniProt Q9P0M9)	1.09 ± 0.38	1.2 ± 0.5	1.53 ± 0.78	1.81 ± 0.82	1.91 ± 0.83	1.72 ± 0.79	1.64 ± 0.79	1.58 ± 0.84
A9IYQ1|Q9NTI5|Q9NTI5-2 (UniProt Q9NTI5)	1.01 ± 0.015	1.03 ± 0.024	1.01 ± 0.015	0.995 ± 0.036	1.01 ± 0.035	1.01 ± 0.052	1.02 ± 0.08	0.992 ± 0.041
G3V394|Q9Y4I1-3 (UniProt Q9Y4I1)	1.28 ± 0.16	2.15 ± 0.36	2.39 ± 0.25	2.51 ± 0.3	2.65 ± 0.31	2.59 ± 0.39	2.5 ± 0.4	2.51 ± 0.36
C9JWC4|Q8NCD3|Q8NCD3-2|Q8NCD3-3 (UniProt Q8NCD3)	1.07 ± 0.053	1.12 ± 0.041	1.15 ± 0.069	1.18 ± 0.025	1.19 ± 0.15	1.18 ± 0.067	1.2 ± 0.055	1.13 ± 0.081
A8MXF6|B7ZBD5|Q9UBK7|Q9UBK7-2|Q9UBK7-3|Q9UNT1|Q9UNT1-2|Q9UNT1-3 (UniProt Q9UNT1+Q9UBK7+B7ZBD5+A8MXF6)	1.03 ± 0.038	1.03 ± 0.035	1.02 ± 0.032	1.01 ± 0.084	0.947 ± 0.046	0.955 ± 0.071	0.949 ± 0.053	0.94158 ± 0.00038
G3XAN4|Q15629|Q15629-2 (UniProt Q15629)	0.776 ± 0.028	0.785 ± 0.098	0.911 ± 0.14	0.819 ± 0.16	0.8 ± 0.15	0.783 ± 0.23	0.898 ± 0.19	0.905 ± 0.16
A0A087X1E4|P53365|P53365-3 (UniProt P53365)	0.956 ± 0.05	0.853 ± 0.057	0.972 ± 0.052	0.963 ± 0.08	0.913 ± 0.088	0.906 ± 0.1	0.861 ± 0.14	0.889 ± 0.068
A0A0U1RR32|A0A0U1RRH7|P04908|P0C0S8|P20671|Q6FI13|Q7L7L0|Q93077|Q96KK5|Q99878 (UniProt Q99878+Q7L7L0+Q6FI13+Q93077+P20671+P0C0S8+Q96KK5+P04908)	1.01 ± 0.11	0.7204 ± 0.0051	1.26 ± 0.37	1.24 ± 0.024	1.76 ± 0.48	1.92 ± 0.49	1.4 ± 0.53	2.39 ± 1.2
B8ZZU6|E9PBF9|P15336-5|P15336 (UniProt P15336)	0.868 ± 0.086	0.907 ± 0.044	0.969 ± 0.14	0.943 ± 0.078	0.899 ± 0.011	0.899 ± 0.045	0.906 ± 0.1	0.955 ± 0.078
